Data reported in PubChem BioAssay (EPA / NIEHS).
Active and inactive are the calls of the source. Rule for the calls: active = hit-call score of the fitted dose curve at least 0.9, where 1 is the maximum; inactive = score below 0.9.

Legend:
[1] = ATG_GRE_CIS: Attagene CIS-FACTORIAL HepG2 Assay for human Glucocorticoid Response Elements (GRE) (AID 2282947); settings: HepG2 GRE cis-reporter, Attagene multiplex mRNA; actives raise or lower the signal
Method in brief: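 HepG2, transient cis-reporter transfection, 24 h. Reporter mRNA: RT-PCR then CE, fluorescence. Fit both directions vs DMSO.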

[2] = ATG_ISRE_CIS: Attagene CIS-FACTORIAL HepG2 Assay for human Interferon Regulatory Factor 1 (IRF1) binding to an Interferon-Stimulated Response Element (ISRE) (AID 2282948); settings: HepG2 ISRE cis-reporter (Attagene), mRNA transcription readout; actives raise or lower the signal
Method in brief: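 Read-out: fluorescent RT-PCR products resolved by capillary electrophoresis, reporting endogenous transcription factor activity via ISRE-driven reporter mRNA in transfected HepG2 cells dosed for 24 h; gain or loss fitted relative to DMSO.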

[3] = ATG_M_32_CIS: Attagene CIS-FACTORIAL HepG2 Assay for M32 Transcription Factor (Internal Marker) (AID 2282949); settings: HepG2 Attagene cis-factorial M32 reporter, mRNA; actives raise or lower the signal;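 note: background control marker of the multiplexed CIS panel rather than a real target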
Method in brief: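 Using DMSO as baseline, bidirectional curve fits were applied to reporter mRNA signals. These came from transiently transfected HepG2 cells exposed for 24 h, with RNA analysed by RT-PCR, FAM primer extension, HpaI digestion and CE.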

[4] = ATG_M_06_CIS: Attagene CIS-FACTORIAL HepG2 Assay for M06 Transcription Factor (Internal Marker) (AID 2282950); settings: HepG2 Attagene CIS-FACTORIAL M06 internal marker reporter; actives raise or lower the signal
Method in brief: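 Serves as a background control readout. Transfected HepG2 exposed to compounds for 24 h, then reporter transcripts quantified by fluorescent RT-PCR and capillary electrophoresis. Both directions fitted against DMSO baseline.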

[5] = molecular target: Hypoxia-inducible factor 1-alpha (Homo sapiens) (UniProt Q16665); test: ATG_HIF1a_CIS: Attagene CIS-FACTORIAL HepG2 Assay for human Hypoxia Inducible Factor 1 (HIF1A) (AID 2282951); settings: HepG2 Attagene cis-factorial HIF1a reporter transcription; actives raise or lower the signal
Method in brief: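 Cis-element reporter constructs were transiently transfected into HepG2 cells, which were treated for 24 h; reporter RNA was reverse-transcribed, amplified, labelled and resolved by capillary electrophoresis.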

[6] = molecular target: Hepatocyte nuclear factor 6 (Homo sapiens) (UniProt Q9UBC0); test: ATG_HNF6_CIS: Attagene CIS-FACTORIAL HepG2 Assay for human Hepatocyte Nuclear Factor 6 (HNF6) (AID 2282952); settings: HepG2 Attagene cis-factorial HNF6 reporter transcription; actives raise or lower the signal
Method in brief: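 Using cis-element reporters in HepG2 liver cells, the assay tracks endogenous factor-driven transcription 24 h post-dosing. Signal comes from 6-FAM-labelled, HpaI-digested RT-PCR fragments, with gain or loss scored against DMSO.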

[7] = molecular target: Heat shock factor protein 1 (Homo sapiens) (UniProt Q00613); test: ATG_HSE_CIS: Attagene CIS-FACTORIAL HepG2 Assay for human Heat Shock Transcription Factor 1 (HSE) (AID 2282953); settings: HepG2 HSE cis-reporter, Attagene RNA transcription; actives raise or lower the signal
Method in brief: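 Endogenous transcription factor activity in transiently transfected HepG2, read as reporter mRNA by RT-PCR with fluorescent capillary electrophoresis after 24 h. Gain or loss of signal fitted versus DMSO baseline.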

[8] = ATG_MRE_CIS: Attagene CIS-FACTORIAL HepG2 Assay for human Metal Responsive Element (MRE) (AID 2282954); settings: HepG2 MRE cis-reporter transcription, Attagene multiplex; actives raise or lower the signal
Method in brief: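 Readout: capillary electrophoresis of 6-FAM-labelled, HpaI-digested RT-PCR reporter products. System: HepG2 cells carrying transient multiplexed cis reporters, dosed 24 h. Analysis: bidirectional fit, DMSO baseline.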

[9] = ATG_PBREM_CIS: Attagene CIS-FACTORIAL HepG2 Assay for human Phenobarbital-responsive Enhancer Module (PBREM) (AID 2282955); settings: HepG2 PBREM cis-reporter, Attagene multiplexed transcription; actives raise or lower the signal
Method in brief: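 Multiplexed cis-reporter readout in human hepatoma HepG2 cells; PBREM-regulated transcript quantified after 24 h exposure by fluorescent RT-PCR fragment analysis. Signal changes up or down fitted relative to DMSO.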

[10] = molecular target: Paired box protein Pax-6 (Homo sapiens) (UniProt P26367); test: ATG_Pax6_CIS: Attagene CIS-FACTORIAL HepG2 Assay for human Paired Box 6 (PAX6) (AID 2282956); settings: HepG2 CIS-FACTORIAL PAX6 reporter transcription, RNA readout; actives raise or lower the signal
Method in brief: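 Readout: reporter transcript fluorescence after RT-PCR and capillary electrophoresis. Cells: HepG2, transiently transfected with cis-regulated MRTUs. Exposure 24 h. Gain or loss of signal fitted bidirectionally relative to DMSO.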

[11] = ATG_PXRE_CIS: Attagene CIS-FACTORIAL HepG2 Assay for human Pregnane X Receptor Element (PXRE) (AID 2282957); settings: HepG2 Attagene CIS-FACTORIAL PXRE reporter, mRNA; actives raise or lower the signal
Method in brief: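 Using HepG2 transfected with multiple reporter transcription units, endogenous factor-driven transcription was scored as reporter mRNA after 24 h exposure.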

[12] = ATG_PPRE_CIS: Attagene CIS-FACTORIAL HepG2 Assay for human Peroxisome Proliferator-activated Response Element (PPRE) (AID 2282958); settings: HepG2 PPRE cis-element reporter, Attagene transcription factor profiling; actives raise or lower the signal
Method in brief: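 DMSO served as negative control and baseline for bidirectional curve fitting. Signal came from PPRE-regulated reporter mRNA in HepG2 cells, measured 24 h post-dosing by RT-PCR, 6-FAM primer extension and capillary electrophoresis.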

[13] = ATG_RORE_CIS: Attagene CIS-FACTORIAL HepG2 Assay for human RAR-related Orphan Receptor Element (RORE) (AID 2282959); settings: HepG2 Attagene cis-factorial RORE reporter, mRNA; actives raise or lower the signal
Method in brief: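 Transfect HepG2 with MRTUs; treat 24 h; extract RNA; RT with oligo(dT); PCR with reporter-specific primers; 6-FAM primer extension; HpaI digest 2 h at 37 C; capillary electrophoresis. Fit vs DMSO, bidirectional.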

[14] = ATG_Sox_CIS: Attagene CIS-FACTORIAL HepG2 Assay for human SRY-box transcription factor (SOX) (AID 2282960); settings: HepG2 Attagene cis-factorial SOX reporter, mRNA; actives raise or lower the signal
Method in brief: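 Fluorescence-labelled cDNA fragments from reporter transcripts, sized by CE, give the signal. Cells: HepG2, transiently transfected with cis-regulated reporter units. Exposure 24 h; DMSO negative control; bidirectional curve fitting.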

[15] = molecular target: Transcription factor Sp1 (Homo sapiens) (UniProt P08047); test: ATG_Sp1_CIS: Attagene CIS-FACTORIAL HepG2 Assay for human Specificity Protein 1 (Sp1) (AID 2282961); settings: HepG2 Sp1 cis-reporter transcription, actives raise or lower the signal
Method in brief: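 Chemicals are dosed onto HepG2 cells transfected with multiple cis-promoter reporter constructs, and after 24 h reporter RNA is reverse-transcribed, PCR-amplified and resolved by capillary electrophoresis for fluorescence quantitation; activity is scored up or down against DMSO.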

[16] = ATG_SREBP_CIS: Attagene CIS-FACTORIAL HepG2 Assay for human Sterol Regulatory Element Binding (SREBP) (AID 2282962); settings: HepG2 Attagene cis-factorial SREBP reporter, mRNA; actives raise or lower the signal
Method in brief: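 Readout: fluorescent reporter-transcript peaks resolved by capillary electrophoresis after RT-PCR. Cells were human HepG2 carrying transfected cis-promoter reporter constructs, dosed for 24 h. Gain or loss of signal was fitted against DMSO controls.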

[17] = molecular target: Signal transducer and activator of transcription 3 (Homo sapiens) (UniProt P40763); test: ATG_STAT3_CIS: Attagene CIS-FACTORIAL HepG2 Assay for human Signal Transducer and Activator of Transcription 3 (STAT3) (AID 2282963); settings: HepG2, Attagene cis-factorial STAT3 reporter transcription; actives raise or lower the signal
Method in brief: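 Uses human liver HepG2 transiently carrying cis-regulated reporter transcription units. Following 24 h dosing, reporter mRNA induction was detected by RT-PCR and capillary electrophoresis, analysed bidirectionally versus DMSO.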

[18] = ATG_TA_CIS: Attagene CIS-FACTORIAL HepG2 Assay for human TA Basal Promoter (AID 2282964); settings: HepG2 Attagene CIS-factorial TA basal promoter reporter; actives raise or lower the signal
Method in brief: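 Background-control readout: TA basal promoter reporter mRNA, fitted in both directions relative to DMSO. Measured by RT-PCR and capillary electrophoresis 24 hours after treating HepG2 human liver cells transiently carrying multiplexed cis-regulated reporter constructs.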

[19] = ATG_TCF_b_cat_CIS: Attagene CIS-FACTORIAL HepG2 Assay for human T-Cell-Factor with beta-catenin (TCF/b-cat) (AID 2282965); settings: HepG2 TCF/beta-catenin cis-reporter transcription, actives raise or lower the signal
Method in brief: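 In this cis-format system, transfected HepG2 cells report endogenous transcription factor activity. Readout after 24 h exposure is reporter transcript abundance from RT-PCR and capillary electrophoresis, analysed for gain or loss of signal versus DMSO.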

Measured: AC50

Sequence of Hypoxia-inducible factor 1-alpha (Homo sapiens) (Q16665 whole entry, looked up): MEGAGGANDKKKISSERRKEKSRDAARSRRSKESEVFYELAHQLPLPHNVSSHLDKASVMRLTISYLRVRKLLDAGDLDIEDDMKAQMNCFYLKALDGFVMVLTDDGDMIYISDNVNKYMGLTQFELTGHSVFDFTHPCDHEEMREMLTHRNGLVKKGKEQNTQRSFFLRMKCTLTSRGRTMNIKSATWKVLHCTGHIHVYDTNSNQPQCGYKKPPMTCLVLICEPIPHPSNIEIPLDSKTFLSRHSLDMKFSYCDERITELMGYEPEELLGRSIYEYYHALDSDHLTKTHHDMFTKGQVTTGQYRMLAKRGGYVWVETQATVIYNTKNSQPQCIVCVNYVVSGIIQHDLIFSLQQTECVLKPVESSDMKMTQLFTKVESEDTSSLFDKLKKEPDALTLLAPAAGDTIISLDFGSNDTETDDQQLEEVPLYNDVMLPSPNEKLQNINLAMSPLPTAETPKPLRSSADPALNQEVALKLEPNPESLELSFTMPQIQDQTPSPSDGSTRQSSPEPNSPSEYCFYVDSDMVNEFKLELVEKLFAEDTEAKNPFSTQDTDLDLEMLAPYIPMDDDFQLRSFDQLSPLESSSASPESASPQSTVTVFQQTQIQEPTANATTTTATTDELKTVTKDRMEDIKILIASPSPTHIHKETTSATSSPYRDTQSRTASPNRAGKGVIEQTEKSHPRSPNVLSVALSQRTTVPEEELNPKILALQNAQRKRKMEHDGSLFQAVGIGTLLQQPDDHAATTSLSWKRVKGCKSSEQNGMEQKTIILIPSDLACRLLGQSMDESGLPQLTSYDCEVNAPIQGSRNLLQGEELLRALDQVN
Sequence of Transcription factor Sp1 (Homo sapiens) (P08047 whole entry, looked up): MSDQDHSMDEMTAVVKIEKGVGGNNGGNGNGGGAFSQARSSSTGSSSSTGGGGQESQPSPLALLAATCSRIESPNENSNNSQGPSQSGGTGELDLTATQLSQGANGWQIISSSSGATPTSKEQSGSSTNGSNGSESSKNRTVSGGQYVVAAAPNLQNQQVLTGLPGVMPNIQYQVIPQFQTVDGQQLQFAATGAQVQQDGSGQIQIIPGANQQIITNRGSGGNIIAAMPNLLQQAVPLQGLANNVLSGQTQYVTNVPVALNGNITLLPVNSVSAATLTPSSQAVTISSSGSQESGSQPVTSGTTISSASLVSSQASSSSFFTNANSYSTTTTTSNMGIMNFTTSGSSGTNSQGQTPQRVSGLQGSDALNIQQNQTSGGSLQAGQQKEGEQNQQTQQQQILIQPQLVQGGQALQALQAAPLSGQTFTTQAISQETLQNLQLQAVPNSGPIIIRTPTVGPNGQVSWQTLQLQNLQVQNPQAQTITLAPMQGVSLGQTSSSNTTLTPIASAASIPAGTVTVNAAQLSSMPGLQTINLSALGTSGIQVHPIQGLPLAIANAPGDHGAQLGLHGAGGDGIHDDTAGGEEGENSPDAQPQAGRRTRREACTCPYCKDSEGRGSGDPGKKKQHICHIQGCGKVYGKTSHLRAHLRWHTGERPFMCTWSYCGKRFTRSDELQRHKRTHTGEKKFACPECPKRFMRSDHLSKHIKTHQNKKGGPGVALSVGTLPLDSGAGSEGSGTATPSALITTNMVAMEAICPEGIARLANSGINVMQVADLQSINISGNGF
Sequence of Signal transducer and activator of transcription 3 (Homo sapiens) (P40763 whole entry, looked up): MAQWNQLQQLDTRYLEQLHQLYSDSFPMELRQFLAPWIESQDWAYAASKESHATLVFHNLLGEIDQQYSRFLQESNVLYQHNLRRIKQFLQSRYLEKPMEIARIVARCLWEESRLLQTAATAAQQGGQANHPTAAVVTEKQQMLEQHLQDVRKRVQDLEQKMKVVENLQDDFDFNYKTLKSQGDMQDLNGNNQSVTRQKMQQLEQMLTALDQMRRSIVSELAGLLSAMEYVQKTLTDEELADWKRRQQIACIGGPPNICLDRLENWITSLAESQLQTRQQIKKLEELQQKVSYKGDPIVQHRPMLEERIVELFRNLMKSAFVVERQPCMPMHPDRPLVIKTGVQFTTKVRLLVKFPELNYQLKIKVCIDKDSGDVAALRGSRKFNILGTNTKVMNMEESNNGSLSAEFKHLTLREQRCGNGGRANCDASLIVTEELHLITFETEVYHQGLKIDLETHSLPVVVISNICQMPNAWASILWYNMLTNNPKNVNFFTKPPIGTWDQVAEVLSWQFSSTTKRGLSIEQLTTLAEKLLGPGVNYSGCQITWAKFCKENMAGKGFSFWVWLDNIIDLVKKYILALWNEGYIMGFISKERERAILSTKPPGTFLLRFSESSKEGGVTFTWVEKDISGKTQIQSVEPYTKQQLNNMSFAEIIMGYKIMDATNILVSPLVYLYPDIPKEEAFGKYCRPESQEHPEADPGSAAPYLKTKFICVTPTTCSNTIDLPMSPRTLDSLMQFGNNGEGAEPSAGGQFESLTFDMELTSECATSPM
Sequence of Paired box protein Pax-6 (Homo sapiens) (P26367 whole entry, looked up): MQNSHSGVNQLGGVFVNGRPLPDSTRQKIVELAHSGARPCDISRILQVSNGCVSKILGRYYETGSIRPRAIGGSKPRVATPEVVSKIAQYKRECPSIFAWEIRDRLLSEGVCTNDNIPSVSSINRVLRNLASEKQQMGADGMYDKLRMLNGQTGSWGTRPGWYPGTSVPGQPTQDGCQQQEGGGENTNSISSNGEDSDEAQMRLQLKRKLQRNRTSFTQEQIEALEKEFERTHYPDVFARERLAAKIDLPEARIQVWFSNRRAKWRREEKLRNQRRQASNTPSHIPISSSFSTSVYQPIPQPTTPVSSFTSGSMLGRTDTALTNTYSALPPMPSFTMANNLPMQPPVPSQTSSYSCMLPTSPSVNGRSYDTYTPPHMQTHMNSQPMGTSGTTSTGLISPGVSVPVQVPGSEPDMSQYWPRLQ
Sequence of Heat shock factor protein 1 (Homo sapiens) (Q00613 whole entry, looked up): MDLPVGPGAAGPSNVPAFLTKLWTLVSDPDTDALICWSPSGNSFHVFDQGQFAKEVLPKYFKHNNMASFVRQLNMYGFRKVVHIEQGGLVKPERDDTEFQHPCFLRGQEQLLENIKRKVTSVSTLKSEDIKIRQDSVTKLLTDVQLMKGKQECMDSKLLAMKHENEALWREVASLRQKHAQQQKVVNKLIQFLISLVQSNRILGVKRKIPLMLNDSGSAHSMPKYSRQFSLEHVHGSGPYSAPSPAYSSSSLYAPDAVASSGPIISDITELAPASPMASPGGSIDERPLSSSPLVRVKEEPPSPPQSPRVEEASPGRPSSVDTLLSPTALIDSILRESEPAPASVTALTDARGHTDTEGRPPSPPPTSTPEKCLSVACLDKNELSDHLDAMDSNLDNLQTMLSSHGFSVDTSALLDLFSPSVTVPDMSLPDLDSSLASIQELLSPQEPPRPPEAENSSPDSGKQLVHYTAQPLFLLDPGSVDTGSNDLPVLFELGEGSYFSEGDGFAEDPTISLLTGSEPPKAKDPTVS
Sequence of Hepatocyte nuclear factor 6 (Homo sapiens) (Q9UBC0 whole entry, looked up, the tested form may be a part): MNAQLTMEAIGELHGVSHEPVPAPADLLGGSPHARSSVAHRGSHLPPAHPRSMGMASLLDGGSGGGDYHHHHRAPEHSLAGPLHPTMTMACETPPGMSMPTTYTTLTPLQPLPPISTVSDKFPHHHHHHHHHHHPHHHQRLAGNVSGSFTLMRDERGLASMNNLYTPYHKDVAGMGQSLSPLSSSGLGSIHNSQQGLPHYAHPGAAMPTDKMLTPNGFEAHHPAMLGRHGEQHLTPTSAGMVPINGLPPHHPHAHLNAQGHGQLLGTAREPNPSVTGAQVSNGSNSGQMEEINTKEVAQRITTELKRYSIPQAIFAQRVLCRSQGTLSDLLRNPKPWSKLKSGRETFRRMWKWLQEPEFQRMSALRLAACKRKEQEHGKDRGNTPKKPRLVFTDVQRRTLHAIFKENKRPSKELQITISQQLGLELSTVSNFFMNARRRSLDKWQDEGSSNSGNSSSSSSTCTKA

CCC/C=C/C=O
inactive: [1] | [2] | [3] | [4] | [5] | [6] | [7] | [8] | [9] | [10] | [12] | [13] | [14] | [15] | [16] | [17] | [18] | [19]
active: [11] 11.2 µM

COc1cc(C=O)ccc1OC(=O)C(C)C
inactive: [1] | [2] | [3] | [4] | [5] | [6] | [7] | [8] | [10] | [11] | [12] | [13] | [14] | [15] | [16] | [17] | [18] | [19]

COc1cc(C)cc(O)c1
inactive: [1] | [2] | [3] | [4] | [5] | [6] | [7] | [8] | [9] | [10] | [13] | [14] | [15] | [16] | [17] | [18] | [19]

CCCCCCC#CC(=O)OC
active: [11] 30.5 µM
inactive: [1] | [2] | [3] | [4] | [5] | [7] | [8] | [10] | [12] | [13] | [14] | [15] | [16] | [17] | [18] | [19]

CCCCCCCCCCCCCOS(=O)(=O)O
active: [12] 7.4 µM
inactive: [1] | [2] | [3] | [4] | [5] | [6] | [7] | [8] | [10] | [15] | [16] | [18] | [19]

C=C(C)C(=O)O
inactive: [1] | [2] | [3] | [4] | [5] | [6] | [8] | [10] | [11] | [12] | [13] | [14] | [15] | [17] | [18] | [19]

Cc1ccc(C(C)C)cc1O
active: [11] 14.2 µM
inactive: [1] | [2] | [3] | [4] | [5] | [6] | [7] | [8] | [10] | [13] | [14] | [15] | [18] | [19]

CC(=O)O[C@H](CC(=O)[O-])C[N+](C)(C)C
inactive: [1] | [2] | [3] | [4] | [5] | [6] | [7] | [8] | [10] | [12] | [13] | [14] | [15] | [17] | [18] | [19]
